# High-throughput results from PubChem BioAssay.
# Pf Dd2 inh – P. falciparum Dd2 growth inhibition. SYBR Green, 72 h; hits give low values. activity change, % at 10 µM. 94,000 compounds, 2.3% hits. AID 1159554; in the data active = activity change below about -80%; inconclusive = no clear call, values can overlap the other calls
# T cruzi growth-1 – blocks T. cruzi growth in NIH3T3 culture; T. cruzi beta-gal in NIH3T3, GalScreen luminescence, 90 h; inhibition, % at 8.34 µM; 77,000 compounds, 5.9% hits; AID 624255;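 active = mean inhibition above about 93%, with at least 55% of replicates each passing it, limit read from the data, passing the limit was not always enough; inconclusive = only one of those two conditions holds; inactive = neither condition holds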
# C diff HTS – blocks growth of Clostridium difficile; Clostridium difficile clinical isolate growth, OD600, 24 h; hits give low values; growth activity, negative = inhibition, % at 16 µg/mL (by protocol); 86,000 compounds, 0.25% hits; AID 1259249;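 active = mean growth activity at or below -80% and every replicate also at or below -80%; inconclusive = mean at or below -80% but some replicate above -80%; inactive = mean growth activity above -80%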;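 also: 0% = DMSO wells and -100% = levofloxacin 16 µg/mL wells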
# T cruzi growth-2 – inhibitors of T. cruzi proliferation. shares compounds with T cruzi growth-1. T. cruzi beta-gal in NIH3T3, GalScreen luminescence, 90 h. inhibition, % at 8.35 µM. 5,600 compounds, 72% hits. AID 651739;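 active = mean replicate inhibition above about 95% and at least 55% of replicates individually reaching it, limit read from the data; inconclusive = only one of the two criteria is met; inactive = neither criterion is met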
# T cruzi growth-3 – blocks T. cruzi growth in NIH3T3 host cells; shares compounds with T cruzi growth-1; T. cruzi beta-gal in NIH3T3, GalScreen luminescence, 90 h; inhibition, % at 2.09 µM; 5,600 compounds, 21% hits; AID 651740;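 active = mean inhibition above about 95%, with at least 55% of replicates also reaching it, limit read from the data; inconclusive = meets just one of the two conditions; inactive = meets neither condition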;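 also: plate controls were neutral control median for no effect and positive control median for full effect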
# NIH3T3 tox – NIH/3T3 (mouse) viability loss. shares compounds with T cruzi growth-1. NIH/3T3 viability, CellTiter-Glo ATP luminescence, 90 h. cytotoxicity (signal decrease), % at 8.35 µM. 5,600 compounds, 14% hits;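 active = mean signal decrease across replicates above about 35% based on untreated-well scatter, with enough replicates individually passing, limit read from the data; inconclusive = no rule stated though some were filed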;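 also: 0% = median of neutral control wells and 100% = median of positive control wells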
# NIH3T3 tox 2 – NIH/3T3 (mouse) viability loss; AID 651744; inhibition, % at 24.9 µM; 5,600 compounds, 56% hits; NIH/3T3 viability, CellTiter-Glo ATP luminescence, 90 h; shares compounds with T cruzi growth-1;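 active = mean loss of cell viability signal at or above a set limit, and enough replicates individually reaching it; inconclusive = meets only the mean limit or only the replicate share; inactive = meets neither condition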;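 also: 0% = median of neutral control wells and 100% = median of positive control wells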
# * marks the source's active call; other numbers are inactive results; ? = inconclusive; · = no result given; ! = not confirmed by another sample. Most compounds without a hit are left out; they make up all but 6.7% or so of the library.
SMILES,Pf Dd2 inh,T cruzi growth-1,C diff HTS,T cruzi growth-2,T cruzi growth-3,NIH3T3 tox,NIH3T3 tox 2
Cc1ccc(S(=O)(=O)N2CC[C@@H]3[C@@H](CO)Nc4ccc(C#Cc5cccc(F)c5)cc4[C@@H]32)cc1,-14,99*,8,101*,108*,39*,57*
COc1ccc2c3c(n(C)c2c1)[C@@H](CO)NCC31CCN(Cc2ccc(F)cc2)CC1,13,·,·,·,·,·,·
C[C@@H]1CCCCO[C@H](CN(C)Cc2ccccc2)[C@@H](C)CN([C@H](C)CO)C(=O)c2cc(NC(=O)c3ccccc3)ccc2O1,8,25,2,·,·,·,·
N#C[C@@H]1[C@@H](c2ccc(C#CC3CC3)cc2)[C@H](CO)N1C(=O)c1cccc(F)c1,-55,97*,9,105*,110*,20,12
CCC(=O)N1[C@@H](CO)[C@H](c2ccc(-c3ccc(C#N)cc3)cc2)C12CN(C(C)=O)C2,3,·,1,·,·,·,·
C[C@@H]1CN([C@@H](C)CO)C(=O)c2cc(C#CC3CC3)cnc2O[C@H]1CN(C)S(=O)(=O)c1cccc(F)c1,-38,-52,·,·,·,·,·
Cc1ccc(S(=O)(=O)Nc2ccc3c(c2)C(=O)N([C@H](C)CO)C[C@H](C)[C@@H](CN(C)S(C)(=O)=O)OCCCC[C@@H](C)O3)cc1,36,7,-6,·,·,·,·
CCC(=O)Nc1ccc2c(c1)C(=O)N(C)[C@H]1CC[C@H](CC(=O)NCCc3ccccc3)O[C@@H]1CO2,8,-51,-3,·,·,·,·
O=C(NC[C@H]1N[C@H](CO)[C@@H]1c1ccc(-c2ccccc2F)cc1)c1ccccc1,2,?,36,96*,11,2,105*
CCCN1C[C@H](C)[C@H](OC)CN(C)C(=O)c2cc(NC(=O)c3cccc(F)c3)ccc2OC[C@H]1C,5,21,-1,·,·,·,·
C[C@@H]1CCCCO[C@@H](CN(C)Cc2ccccc2)[C@@H](C)CN([C@@H](C)CO)C(=O)c2cc(NS(=O)(=O)c3ccc(Cl)cc3)ccc2O1,-44,?,11,95*,108*,6,104*
CS(=O)(=O)N1CCCCN2[C@H](C1)[C@H](c1ccc(C#Cc3ccccn3)cc1)[C@@H]2CO,17,112*,1,96*,39,5,-6
C[C@H](CO)N1C[C@H](C)[C@@H](CN(C)S(=O)(=O)c2cccs2)Oc2ccc(NS(=O)(=O)c3ccc(F)cc3)cc2CC1=O,-36,0,12,·,·,·,·
COCC(=O)N1CC[C@@H]2[C@@H](CO)N(C)c3ccc(-c4ccc(F)cc4)cc3[C@@H]21,28,86,-4,·,·,·,·
Cn1cnc(CCNC(=O)C[C@@H]2CC[C@H]3[C@@H](COC[C@@H](O)CN3C(=O)C3CC3)O2)c1,-6,104*,8,102*,-25,-23,-23
C[C@@H]1CN([C@@H](C)CO)C(=O)c2cc(NC(=O)Nc3ccccc3)ccc2O[C@@H](C)CCCCO[C@@H]1CN(C)C(=O)Nc1ccc2c(c1)OCO2,-49,11,3,·,·,·,·
COc1ccc(S(=O)(=O)Nc2ccc3c(c2)C(=O)N([C@@H](C)CO)C[C@@H](C)[C@@H](CN(C)C(=O)Nc2ccc(C(F)(F)F)cc2)OCCCC[C@@H](C)O3)cc1,-24,54,13,·,·,·,·
C[C@H]1CCCCO[C@@H](CN(C)C(=O)Nc2ccc(F)cc2)[C@@H](C)CN([C@@H](C)CO)C(=O)c2cc(NC(=O)Nc3ccc(C(F)(F)F)cc3)ccc2O1,16,102*,4,102*,111*,7,14
C[C@@H]1CN([C@H](C)CO)C(=O)c2cccc(NC(=O)Nc3ccc(C(F)(F)F)cc3)c2O[C@@H]1CN(C)S(=O)(=O)c1cccs1,-19,93*,6,99*,46,20,105*
COc1ccc(NC(=O)N[C@@H]2CC[C@H](CCNC(=O)CCN3CCCCC3)O[C@H]2CO)cc1,-6,-2,·,·,·,·,·
COc1ccc(NC(=O)Nc2ccc3c(c2)C(=O)N([C@H](C)CO)C[C@@H](C)[C@H](CN(C)S(=O)(=O)c2ccc(Cl)cc2)OCCCC[C@H](C)O3)cc1,-76,104*,5,110*,102*,-15,-22
COc1ccc2c3c(n(C)c2c1)[C@@H](CO)N(C(=O)NC(C)C)CC31CCN(CC2CC2)CC1,-37,·,2,·,·,·,·
C[C@H]1CN([C@@H](C)CO)S(=O)(=O)c2ccc(-c3cccc(F)c3)cc2O[C@@H]1CN(C)S(=O)(=O)c1ccc(F)cc1,-12,127*,3,105*,104*,57*,38*
CCC(=O)Nc1ccc2c(c1)C(=O)N(C)C[C@@H](OC)[C@H](C)CN(Cc1ccccn1)[C@H](C)CO2,8,-5,·,·,·,·,·
C[C@@H]1CN([C@H](C)CO)S(=O)(=O)c2ccc(C#CCC3CCCC3)cc2O[C@H]1CN(C)C(=O)CN(C)C,-65,113,1,·,·,·,·
SMILES,Pf Dd2 inh,T cruzi growth-1,C diff HTS,T cruzi growth-2,T cruzi growth-3,NIH3T3 tox,NIH3T3 tox 2
C[C@@H]1CN([C@H](C)CO)S(=O)(=O)c2ccc(-c3cncnc3)cc2O[C@@H]1CN(C)C(=O)Cc1ccccc1,-4,·,1,·,·,·,·
COc1ccc(NC(=O)Nc2ccc3c(c2)C(=O)N([C@H](C)CO)C[C@@H](C)[C@@H](CN(C)CC2CCCCC2)OCCCC[C@H](C)O3)cc1,-75,91,-8,·,·,·,·
C[C@@H]1CN([C@@H](C)CO)C(=O)c2cccc(NC(=O)c3cnccn3)c2O[C@@H]1CN(C)Cc1ccc2c(c1)OCO2,-33,97*,2,52,5,29,50*
C[C@@H]1CN([C@@H](C)CO)C(=O)c2cc(NC(=O)Nc3ccc(C(F)(F)F)cc3)ccc2O[C@H]1CN(C)S(=O)(=O)c1ccc(Cl)cc1,-13,5,3,·,·,·,·
COc1ccc(NC(=O)N(C)C[C@@H]2Oc3ccc(NS(=O)(=O)c4ccc(Cl)cc4)cc3CC(=O)N([C@H](C)CO)C[C@@H]2C)cc1,-4,10,-10,·,·,·,·
C[C@@H]1CN([C@H](C)CO)C(=O)Cc2cc(NC(=O)C3CC3)ccc2O[C@H]1CN(C)Cc1ccc(-c2ccccc2)cc1,5,16,0,·,·,·,·
O=C(Nc1cccc(F)c1)N1CCCCN2[C@H](C1)[C@H](c1ccc(-c3ccncc3)cc1)[C@@H]2CO,-20,76,-1,·,·,·,·
O=C(C[C@H]1CC[C@H]2[C@@H](COC[C@H](O)CN2C(=O)Nc2ccc(Cl)c(Cl)c2)O1)NCc1ccncc1,-7,153*,-97*!,110*,24,-2,18
COCC(=O)Nc1ccc2c(c1)C(=O)N(C)C[C@H](OC)[C@@H](C)CN(C(=O)c1ccccc1F)[C@@H](C)CO2,-14,-14,·,·,·,·,·
C[C@H](CO)N1C[C@H](C)[C@@H](CN(C)S(=O)(=O)c2cn(C)cn2)Oc2ccc(NS(=O)(=O)c3ccc(F)cc3)cc2C1=O,40,·,-5,·,·,·,·
C[C@@H]1CN([C@H](C)CO)C(=O)c2cc(NC(=O)Nc3ccc(C(F)(F)F)cc3)ccc2O[C@@H]1CN(C)Cc1ccc(C(=O)Nc2ccccc2N)cc1,-75,-58,·,·,·,·,·
CN(C)CC(=O)N1[C@H](C#N)[C@@H](c2ccc(C#CC3CCCC3)cc2)[C@@H]1CO,4,?,-3,85,22,3,105*
